# Screening data: PubChem, National Center for Advancing Translational Sciences (NCATS)
# Most compounds without a hit are left out; they make up all but 15% or so of the library.
# Pf growth 48h – Primary qHTS for delayed death inhibitors of the malarial parasite plastid, 48 hour incubation; Potency, µM (titrated, usually from 28.7 µM), for the others: top-dose activity change, negative = inhibition, most hits filed as inhibitors; P. falciparum luciferase growth in erythrocytes, 48 h; 310,000 compounds, 5.9% hits; note: potency is the fitted concentration of half-maximal effect; % is set by controls: 0 for no effect and ±100 for the full control effect
#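 Read-out is firefly luciferase luminescence from an integrated reporter in P. falciparum, so falling signal marks reduced parasite growth. Infected erythrocytes were at 2% hematocrit and 0.1% parasitemia (final) in Albumax-supplemented RPMI 1640.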
# HCMV inh – qHTS Assay for inhibitors of the human cytomegalovirus (HCMV); HFF cells, HCMV-luciferase reporter, 72 h; active compounds read low; activity change, negative = inhibition, % at 57.5 µM; 410,000 compounds, 4.5% hits; in the data active = activity change below about -60%; inconclusive = no clear call, values can overlap the other calls; inactive = above about -39%; note: % is set by controls: 0 for no effect and ±100 for the full control effect
#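 After 16 h attachment at 37C, HFF cells received test compound and HCMV-luciferase (1 PFU/cell); reporter luminescence read 72 h later, data normalized against buffer-only and known inhibitor Salinomycin.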
# SARS PLpro yeast – qHTS of Yeast-based Assay for SARS-CoV PLP; S. cerevisiae expressing SARS-CoV PLpro, growth rescue; Potency, µM (highest dose often 32.9 µM), for the others: top-dose activity, positive = growth rescue, usual class: activators; 330,000 compounds, 0.19% hits; AID 485353, 2010; calls by dose curve; note: potency is the fitted concentration of half-maximal effect; 0% is about no effect; nearly all actives have a fitted effect of over 55% in size
# HCV inhibitor – qHTS Assay for Inhibitors of Hepatitis C Virus (HCV). Huh7.5.1 HCVcc-Cre infection, luciferase reporter, 44 h. AID 651820, 2012. 340,000 compounds, 3.4% hits. Potency, µM (highest dose often 41.8 µM), for the others: top-dose activity change, negative = inhibition, hits mostly inhibitors; note: potency is the fitted concentration of half-maximal effect; % is set by controls: 0 for no effect and ±100 for the full control effect
#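 A cell-based infection assay in which seeded cells (1,000 per well) receive test compound after 4 h, are inoculated with HCVcc-Cre at approximately 0.5 moi, and are incubated 44 h before luminescence detection.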
# Sm TGR block – qHTS Assay for the Inhibitors of Schistosoma Mansoni Peroxiredoxins | Schistosoma mansoni thioredoxin glutathione reductase (TGR), Q962Y6 | purified TGR, DTNB reduction, TNB absorbance 405 nm | Potency, µM (series often up to 114 µM), for inactives: at the highest dose activity change, negative = inhibition, hits mostly inhibitors | 360,000 compounds, 3% hits | AID 485364, 2010; note: potency is the fitted concentration of half-maximal effect; % is set by controls: 0 for no effect and ±100 for the full control effect; nearly all actives have a fitted effect of over 60% in size
#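 TGR 20 nM + NADPH 100 uM (dispensed conc.), cpd preinc 15 min RT; start with NADPH (500 uM addition) then DTNB (15 mM addition). Kinetic TNB absorbance, 405 nm filter. Four-parameter Hill fit across titration.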
# Pf growth 96h – Primary qHTS for delayed death inhibitors of the malarial parasite plastid, 96 hour incubation; P. falciparum luciferase reporter growth, 96 h; Potency, µM (series often up to 28.7 µM), for inactives: at the top dose activity change, negative = inhibition, hits mostly inhibitors; 320,000 compounds, 6.9% hits; note: potency is the fitted concentration of half-maximal effect; % is set by controls: 0 for no effect and ±100 for the full control effect
#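 Erythrocytes infected with luciferase-expressing P. falciparum were dispensed at 2% hematocrit and 0.05% parasitemia (final), then incubated with compounds 96 hours at 37 C in 5% CO2. Luminescence after detection reagent addition reported growth.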
# * = called active by the depositor; ? = inconclusive; . = not tested or not shown; + = active, no number. Unless noted, calls come from the whole dose curve; as a rule, active = well fitted curve in the direction sought with a large enough effect; inconclusive = small, poorly fitted or top-dose-only effect, or another doubt; inactive = no such curve, though single readings can be large; an effect the other way counts as inactive or inconclusive.
SMILES,Pf growth 48h,HCMV inh,SARS PLpro yeast,HCV inhibitor,Sm TGR block,Pf growth 96h
Cc1ccc(-c2nc3c(Cl)cc(C(F)(F)F)cn3c2Cc2ccccc2)cc1,.,29.5,.,.,.,.
O=[N+]([O-])c1ccc2c(c1)N([O-])C1(CCCCC1)[N+]2=O,?,2.6,0.1%,7.5%,2.82µM*,-28.6%
CC(=O)c1cccc(Nc2nc(-c3cccc([N+](=O)[O-])c3)cs2)c1,52.5%,26.5,-32.5%,2.24µM*,12.2%,55.4%
COc1ccc(-c2nc(CSCC(=O)N3CCN(c4ccc(OC)cc4)CC3)c(C)o2)cc1,.,-29.4,.,.,-24.0%,.
FC(F)(F)c1nc(=S)c2ccccc2[nH]1,34.3%,-2.8,-1.2%,-28.9%,2µM*,?
CCCCSCCCNC(=O)CS(=O)Cc1nc(-c2cccc(C)c2)oc1C (stereo not drawn),24.3%,16.8,-2.3%,-13.0%,44.7µM*,?
CCO[C@H]1OC(C(=O)N2CCOCC2)=C[C@@H](c2coc3ccccc3c2=O)[C@@H]1CCCO,24.7%,-23.0,-1.7%,35.5µM*,-2.2%,0.7%
COc1ccccc1N1CCN(C(=S)Nc2ccc3nc(N4CCOCC4)cc(C)c3c2)CC1,?,3.7,-0.7%,3.55µM*,3.3%,?
CC(=NNC(=S)N1CC2CCC(CC2)C1)c1cnccn1,.,-95.8*,.,?,.,.
CN1CCN(C(=O)CCn2c(=O)c3cccn3c3cccnc32)CC1,33.5%,+,14.4%,16.2%,-0.4%,13.1µM*
O=C(CCCc1c[nH]c2ccccc12)N[C@@H](Cc1c[nH]c2ccccc12)C(=O)O,9.28µM*,18.6,-5.4%,-3.5%,1.3%,8.28µM*
Cc1ccc(S(=O)(=O)NCc2ccc(C(=O)N3CCN(Cc4ccccc4)CC3)cc2)cc1,.,-92.9*,-3.4%,3.98µM*,-28.4%,?
Cn1ccc2c(N3CCCCCCC3)cc3c(c21)C1CCC3O1 (stereo not drawn),.,-7.6,.,.,.,.
COc1ccc2c(c1)CC(C(=O)Nc1ccc(Br)c(C)c1)CO2 (stereo not drawn),.,-16.4,.,.,-4.3%,.
COCCSc1ccccc1C(=O)Nc1ccc(Cl)cn1,24.5%,-68.5*,-4.3%,-8.3%,3.5%,-12.8%
Cn1c(=O)oc2cc(S(=O)(=O)NC(CC(=O)O)c3cccc(Br)c3)ccc21 (stereo not drawn),.,4.2,.,.,-12.6%,.
C[C@@H]1CN([C@@H](C)CO)C(=O)CCCn2nncc2CO[C@H]1CN(C)Cc1ccc(Cl)c(Cl)c1,.,4.7,.,.,.,.
Cc1c(C(=O)N/N=C/c2cccnc2)nnn1-c1nonc1N,-8.9%,-8.2,4.6%,-7.3%,-0.6%,23.6%
CC(C)c1ccc(C2=CC(c3ccc(C(C)C)cc3)n3nnnc3N2)cc1 (stereo not drawn),.,4.5,.,.,-3.7%,.
COc1cccc(-c2ccnc3c(-c4ccc(F)cc4)c(C)nn23)c1,.,-14.1,.,.,6.9%,.
O=Cc1ccc(OC(=O)Cc2ccc(F)cc2)cc1,?,.,7.8%,.,5.0%,2.7%
COc1ccc2cc(C3CC=C(CO)CN3S(=O)(=O)c3ccccc3[N+](=O)[O-])n(C(=O)OC(C)(C)C)c2c1 (stereo not drawn),.,-33.0,.,.,.,.
CN(Cc1nc(Cc2cccc(F)c2)no1)CC1CCOCC1,2.0%,-31.4,-1.1%,10.1%,.,14.7µM*
COc1cccc(NC(=O)C(=O)NCC(c2cccnc2)N2CCN(c3ccccc3)CC2)c1 (stereo not drawn),.,69.7,.,.,-5.9%,.
Cc1cc(C(=O)Nc2ccc([N+](=O)[O-])cn2)cs1,100.3%,-7.6,-6.2%,13.5%,5.2%,121.6%
SMILES,Pf growth 48h,HCMV inh,SARS PLpro yeast,HCV inhibitor,Sm TGR block,Pf growth 96h
Cc1ccc(NC(=O)Cc2cc(C(=O)O)c3ccccc3n2)c(C)c1,?,?,-1.6%,12.6µM*,.,?
O=[N+]([O-])c1cc(C2Nc3cccc4cccc(c34)N2)ccc1Cl,2.94µM*,-18.4,-1.2%,?,-25.6%,-11.9%
COc1cc(C2c3c(-c4cc(Cl)c(C)cc4O)n[nH]c3C(=O)N2Cc2cccnc2)ccc1O (stereo not drawn),8.28µM*,12.9,-2.5%,-12.1%,-27.5%,.
COc1ccc(NC(=O)CN(C)C(=O)CN2C(=O)c3ccc([N+](=O)[O-])cc3C2=O)cc1,104.9%,8.6,-6.8%,.,-9.1%,34.5%
CC(C)C(=O)Nc1nnc(NC(=S)Nc2ccccc2)s1,6.5%,61.4,2.4%,-23.4%,25.1µM*,11.7µM*
O=C1NCCc2c1[nH]c1ccc([N+](=O)[O-])cc21,8.3%,1.4,1.5%,?,-5.2%,0.9%
CCO[C@H]1OC(C(=O)N2CCCCCCC2)=C[C@@H](C2CCCCC2)[C@@H]1CCCO,?,-9.2,1.0%,7.3%,8.3%,9.28µM*
NC(=O)Cc1nc(-c2ccc(F)cc2)cs1,26.6%,-0.1,-0.6%,12.5%,4.7%,33.9%
Cc1ccc(-n2c(N)c(C(N)=O)sc2=S)c(C)c1,11.9%,-26.1,0.7%,9.4%,2.1%,14.7µM*
Cc1ccc(Oc2cc([N+](=O)[O-])cc3c2C(=O)Nc2ccccc2O3)cc1,?,-78.0*,10.1%,12.6µM*,-18.3%,44.3%
CCN(CC)CCCNC(=O)c1ccc2c(c1)N(Cc1c(F)cccc1Cl)C(=O)c1ccccc1S2,.,-98.2*,.,.,-2.6%,.
CCOc1cc(/C=C2\C(=O)N(Cc3ccc(C)cc3)C(C)=C2C(=O)OC)ccc1O,?,23.1,2.0%,-0.6%,22.4µM*,18.3%
COc1ccc(Cc2noc(CN3CCCN(C4Cc5ccccc5C4)CC3)n2)cc1OC,?,-3.8,1.6%,?,?,10.2%
Cc1ccc(NC(=O)COc2cccc3ccccc23)c(O)c1,5.22µM*,-11.9,-2.0%,?,-2.6%,4.65µM*
O=C1C2C3C=CC(C3)C2C(=O)N1CNc1ccccc1 (stereo not drawn),8.6%,-6.0,-3.7%,16.2%,0.2%,.
COc1cccc(NC(=O)CN(C)C(=O)c2ccc(NC(=O)CC3SC(N4CCCC4)=NC3=O)cc2)c1 (stereo not drawn),.,2.5,.,6.0%,.,.
COc1ccc(NC(=O)CN(C)C(=O)c2cc(-c3ccc(Cl)cc3)nc3ccccc23)cc1,?,-20.9,-2.8%,?,0.7%,?
COc1ccc2c(c1OC)C(=O)N1c3ccccc3C(=O)N(c3ccccc3F)C21 (stereo not drawn),10.4µM*,3.1,-9.9%,?,-10.1%,11.7µM*
